In PubChem BioAssay (EPA / NIEHS):
Where “and” joins values, the source holds several entries; their conditions need not be identical. Identical values can stand only once. Results filed as inconclusive are left out. The source holds several records for some structures; these can differ, active in one and inactive in another. Calls of active or inactive are those of the source. The calls were made as follows, unless noted: active = hit-call score of the fitted dose curve at least 0.9, where 1 is the maximum; inactive = score below 0.9.

Tests used:
[1] = CCTE_Shafer_MEA_dev_burst_rate: CCTE's Neural Network Formation Assay for Burst Rate, Shafer Lab (AID 2284042);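 as to AC50: potency for loss of burst rate below DMSO control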
How it was run: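 Cells plated, treated day 0; recorded DIV 5, 7, 9, 12; fed and re-treated DIV 5, 9. Endpoint: bursts per recording time, active-electrode well mean, trapezoidal AUC, fitted in decreasing direction against DMSO baseline.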

[2] = CCTE_Shafer_MEA_dev_bursting_electrodes_number: CCTE's Neural Network Formation Assay for Number of Bursting Electrodes, Shafer Lab (AID 2284043; active = hit-call score of the fitted dose curve at least 0.9, where 1 is the maximum;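 as to AC50: potency is for loss of bursting electrodes relative to DMSO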)
How it was run: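 Primary rat cortical neurons were cultured on PEI-coated 48-well MEA plates (16 electrodes/well) and exposed from plating through day 12, with compound renewed at feeds on DIV 5 and 9. Electrodes bursting ≥1 per 2 min were counted on DIV 5, 7, 9, 12; trapezoidal AUC taken.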

[3] = CCTE_Shafer_MEA_dev_burst_duration_mean: CCTE's Neural Network Formation Assay for Mean Burst Duration, Shafer Lab (AID 2284045);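 as to AC50: curve fitted for loss meaning shorter burst duration than DMSO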
How it was run: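 Primary rat cortical neurons on PEI-coated 16-electrode MEA wells, exposed from plating through day 12 with compound renewed at DIV 5 and 9; spontaneous activity recorded days 5, 7, 9, 12. Well-mean burst duration collapsed as trapezoidal AUC, fitted for loss versus DMSO.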

[4] = CCTE_Shafer_MEA_dev_interburst_interval_mean: CCTE's Neural Network Formation Assay for Mean Interburst Interval, Shafer Lab (AID 2284046);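 also: well-mean interburst interval of bursting electrodes as AUC over four recording days; curve fitted for decrease in interburst interval relative to DMSO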
How it was run: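 Developing rat cortical networks on 48-well MEAs receive compound from the day of plating. Burst intervals from each active electrode are averaged per well, and AUC over the recording days is fitted in the negative direction against DMSO.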

[5] = CCTE_Shafer_MEA_dev_inter_network_spike_interval_mean: CCTE's Neural Network Formation Assay for Mean Inter-network Spike Interval, Shafer Lab (AID 2284047);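 as to AC50: potency for a decrease in mean inter-network spike interval below DMSO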
How it was run: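 Rat cortical cultures, 1.5 x 10^5 cells/well on 48-well MEA plates; continuous exposure days 0–12, medium and compound refreshed DIV 5, 9. Mean time between consecutive network-spike peaks; AUC across DIV 5/7/9/12; DMSO baseline, negative fitting direction.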

[6] = CCTE_Shafer_MEA_dev_network_spike_number: CCTE's Neural Network Formation Assay for Number of Network Spikes, Shafer Lab (AID 2284048);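 also: synchronized bursts across electrodes counted on days 5 7 9 12 and integrated as AUC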;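 as to AC50: fit as a loss of signal meaning fewer network spikes than DMSO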
How it was run: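 Primary rat cortical neurons were seeded at 1.5 x 10^5 cells/well on PEI-coated 16-electrode MEA wells with laminin, exposed from plating day 0, compound renewed at DIV 5 and 9. Network spikes were recorded on days 5, 7, 9, 12 and summarized as trapezoidal AUC versus DMSO.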

[7] = CCTE_Shafer_MEA_dev_network_spike_peak: CCTE's Neural Network Formation Assay for Mean Number of Electrodes in Network Spike, Shafer Lab (AID 2284049);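 as to AC50: fitted for loss of signal meaning fewer electrodes in network spikes than DMSO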
How it was run: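 Continuous 12-day exposure of rat cortical cultures, starting at plating, on MEA plates. Endpoint: electrodes participating in network-spike peaks, AUC across DIV 5–12, DMSO as negative control.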

[8] = CCTE_Shafer_MEA_dev_spike_duration_mean: CCTE's Neural Network Formation Assay for Mean Spike Duration, Shafer Lab (AID 2284051);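 also: mean network spike duration pooled as area under curve over DIV 5 to 12 recordings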;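 as to AC50: potency for a decrease in mean network spike duration versus DMSO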
How it was run: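 Readout is the average length of network spikes, clustered firing across electrodes, summed over DIV 5, 7, 9 and 12 as area under the curve. Neurons from rat cortex developed networks on MEA plates under continuous 12-day exposure.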

[9] = CCTE_Shafer_MEA_dev_network_spike_duration_std: CCTE's Neural Network Formation Assay for Standard Deviation of Network Spike Duration, Shafer Lab (AID 2284052);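 also: area under curve of spike duration SD across recording days 5 to 12; hits are decreases in network spike duration SD versus DMSO vehicle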
How it was run: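 Read-out is the trapezoidal area-under-the-curve across recordings made on days 5, 7, 9 and 12, fitted in the negative direction against DMSO baseline. Neurons were primary rat cortical cells treated from day 0, with treatment renewed at each feed.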

[10] = CCTE_Shafer_MEA_dev_per_network_spike_spike_number_mean: CCTE's Neural Network Formation Assay for Mean Number of Spikes in a Network Spike, Shafer Lab (AID 2284053);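 as to AC50: fitted as decrease in spikes per network spike relative to DMSO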
How it was run: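 Continuous twelve-day exposure of developing rat cortical networks grown over 16 microelectrodes per well; spontaneous firing is captured at four time points, and the per-network-spike spike number is integrated over development by trapezoidal AUC.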

[11] = UKN5_HCS_SBAD2_cell_viability: Viability Assessment in the University of Konstanz (UKN) Leist Lab Neurite Outgrowth Assay in human iPSC-derived immature Dorsal Root Ganglia Neurons (UKN5) (AID 2284056)
How it was run: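 iPSC-derived immature peripheral neurons (SBAD2) seeded on Matrigel with CHIR99021, SU5402 and DAPT, dosed 1 h later for 24 h. Viability from Hoechst H-33342 and calcein-AM live staining, high-content imaging; bidirectional fit versus DMSO.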

[12] = CCTE_Shafer_MEA_dev_LDH: CCTE's Lactate Dehydrogenase Assay for Cytotoxicity in the Neural Network Formation Assay, Shafer Lab (AID 2284068; active = hit-call score of the fitted dose curve at least 0.9, where 1 is the maximum;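 also: exposure for twelve days from plating with re-dosing on DIV 5 and 9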)
How it was run: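 Cytotoxicity companion to network-formation recordings: rat cortical neurons received compound over 12 days of development, re-dosed at DIV 5 and 9 feeds. Viability was inferred from LDH enzyme activity relative to DMSO.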

[13] = CCTE_Shafer_MEA_acute_AB: CCTE's Alamar Blue Assay for Cytotoxicity in the Neural Acute Assay, Shafer Lab (AID 2284069; active = hit-call score of the fitted dose curve at least 0.9, where 1 is the maximum;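 also: active compounds lower the viability signal compared with DMSO wells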)
How it was run: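 Metabolic activity in chemically exposed rat cortical neurons (MEA cultures, day 13/15 post-plating) measured via CellTiter Blue resazurin reduction, 544/590 nm fluorescence; fitted relative to DMSO, with signal loss indicating reduced viability.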

[14] = UKN5_HCS_SBAD2_neurite_outgrowth: University of Konstanz (UKN) Leist Lab Neurite Outgrowth Assay in human iPSC-derived immature Dorsal Root Ganglia Neurons (UKN5) (AID 2284070); conditions: actives raise or lower the signal
How it was run: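 Human iPSC-derived immature DRG neurons (SBAD2) on Matrigel with CHIR99021 (1.5 uM), SU5402 (5 uM), DAPT (5 uM); compounds added 1 h post-seeding for 24 h. Calcein-AM neurite area imaged; bidirectional fit vs DMSO.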

[15] = CCTE_Shafer_MEA_dev_AB: CCTE's Alamar Blue Assay for Cytotoxicity in the Neural Network Formation Assay, Shafer Lab (AID 2284083; active = hit-call score of the fitted dose curve at least 0.9, where 1 is the maximum;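 also: twelve days of exposure from plating with re-dosing on DIV 5 and 9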)
How it was run: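 Fluorescent resazurin reduction serves as the viability read-out, with DMSO as negative control and baseline. Cells were primary rat cortical neurons grown on MEA plates and dosed from day 0 to day 12, treatment renewed on DIV 5 and 9.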

[16] = CCTE_Shafer_MEA_acute_LDH: CCTE's Lactate Dehydrogenase Assay for Cytotoxicity in the Neural Acute Assay, Shafer Lab (AID 2284086; active = hit-call score of the fitted dose curve at least 0.9, where 1 is the maximum;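 also: active means LDH release rises above DMSO vehicle level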)
How it was run: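 Primary rat cortical neurons on 48-well MEA plates, treated on day 13 or 15 post-plating. After the 40-min recording with compound, medium LDH release was read by absorbance at 490 nm. Gain of signal was fitted against DMSO negative control.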

[17] = CCTE_Shafer_MEA_dev_mutual_information_norm: CCTE's Neural Network Formation Assay for Mutual Information Normalization, Shafer Lab (AID 2284091);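 as to AC50: mutual information between electrodes summarised as area under curve across four recording days; potency is for a decrease in mutual information relative to DMSO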
How it was run: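 Rat cortical cultures, 48-well MEA, continuous exposure DIV 0–12 with full media/compound change DIV 5 and 9. Readout: inter-electrode mutual information, AxIS adaptive spike detection; AUC across DIV 5/7/9/12 recordings; DMSO baseline, negative fitting direction.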

[18] = target: Estrogen receptor (Homo sapiens) (UniProt P03372); experiment: CCTE_Deisenroth_AIME_384WELL_LUC_Shift: CCTE's 384-well Estrogen Receptor Transactivation Assay with AIME metabolic competence data shift (ERTA luciferase; difference in metabolism positive and negative), Deisenroth Lab (AID 2284041);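 also: shift is response with S9 minus without S9 so positive means metabolism raised ER signal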
Sequence of Estrogen receptor (Homo sapiens) (P03372 whole entry, looked up): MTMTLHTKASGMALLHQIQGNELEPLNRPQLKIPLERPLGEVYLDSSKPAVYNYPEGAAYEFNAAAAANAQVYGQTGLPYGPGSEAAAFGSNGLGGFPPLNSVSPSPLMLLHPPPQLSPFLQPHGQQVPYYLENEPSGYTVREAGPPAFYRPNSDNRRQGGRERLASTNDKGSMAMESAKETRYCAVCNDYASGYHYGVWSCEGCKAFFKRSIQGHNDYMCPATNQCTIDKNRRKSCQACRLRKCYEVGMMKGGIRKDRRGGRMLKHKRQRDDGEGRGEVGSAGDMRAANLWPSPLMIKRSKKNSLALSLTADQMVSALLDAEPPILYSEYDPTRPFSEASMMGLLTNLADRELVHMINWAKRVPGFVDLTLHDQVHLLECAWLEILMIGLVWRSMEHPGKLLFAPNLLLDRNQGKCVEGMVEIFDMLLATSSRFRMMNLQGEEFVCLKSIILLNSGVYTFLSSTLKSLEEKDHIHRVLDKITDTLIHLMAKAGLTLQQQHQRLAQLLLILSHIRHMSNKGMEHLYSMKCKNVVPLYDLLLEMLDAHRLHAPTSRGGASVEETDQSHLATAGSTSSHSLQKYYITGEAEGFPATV
How it was run: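 Here, parent compounds undergo 2 h phase I metabolism by PB/BNF-induced rat S9 before 24 h transactivation in VM7Luc4E2 cells; the curve models S9-positive minus S9-negative response over a 10-point series.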

DIO2 (gene 1734) = experiment: CCTE_GLTED_hDIO2: CCTE's human Deiodinase 2 (DIO2) Inhibition Assay, Great Lakes Toxicology and Ecology Division (GLTED) Lab (AID 2284050; active = hit-call score of the fitted dose curve at least 0.9, where 1 is the maximum)
How it was run: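 Cell-free human DIO2 enzyme was incubated with test chemical for 3 h; iodide liberated from substrate was then quantified by the Sandell-Kolthoff reaction (absorbance), run in triplicate. Loss of signal versus DMSO baseline indicated inhibition.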

DIO3 (gene 1735) = experiment: CCTE_GLTED_hDIO3: CCTE's human Deiodinase 3 (DIO3) Inhibition Assay, Great Lakes Toxicology and Ecology Division (GLTED) Lab (AID 2284055; active = hit-call score of the fitted dose curve at least 0.9, where 1 is the maximum;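 as to AC50: potency is for inhibition seen as loss of released iodide signal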)
How it was run: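 Cell-free assay with human DIO3 enzyme produced by adenovirus expression; enzyme incubated with test chemical for 3 hours. Liberated iodide then measured by Sandell-Kolthoff absorbance; loss of signal versus DMSO baseline indicates inhibition, run in triplicate.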

Measured: AC50

CSC1=N[C@@](C)(c2ccccc2)C(=O)N1Nc1ccccc1
active: [12] 15 µM
not listed: [18] | DIO2 (gene 1734) | DIO3 (gene 1735)
inactive: all other assays above

COP(=O)(NC(C)=O)SC (stereo not drawn)
inactive: [1] | [2] | [3] | [4] | [5] | [6] | [7] | [8] | [9] | [10] | [12] | [13] | [16] | [17]
active: [16] 0.00708 µM | [17] 15 µM

CCCCSP(=O)(SCCCC)SCCCC
inactive: [1] | [3] | [5] | [6] | [9]
active: [1] 71.4 µM | [2] 32 µM and 15.8 µM | [4] 63.3 µM and 49.9 µM | [7] 31.8 µM and 16 µM | [8] 50 µM and 16.1 µM | [10] 50 µM and 17 µM | [12] 27.3 µM and 49.9 µM | [15] 50 µM and 63.1 µM | [17] 29.3 µM and 18.4 µM

COP(=O)(OC)SCn1c(=O)oc2cc(Cl)cnc21
active: [18] 71.1 µM

CN(C)[C@@H]1C(=O)C(C(N)=O)=C(O)[C@@]2(O)C(=O)C3=C(O)c4c(O)cccc4[C@@](C)(O)[C@H]3[C@H](O)[C@@H]12
active: [2] 22.7 µM | [7] 50 µM | DIO2 (gene 1734) 100 µM and 61.6 µM | [8] 66.2 µM | [10] 50 µM | DIO3 (gene 1735) 71.9 µM and 25.6 µM and 24.8 µM | [12] 77.7 µM | [15] 50 µM
not listed: [11] | [14] | [18]
inactive: all other assays above

C=C(C)[C@H]1Cc2c(ccc3c2O[C@@H]2COc4cc(OC)c(OC)cc4[C@@H]2C3=O)O1
inactive: DIO2 (gene 1734) | [13] | [16]
active: [1] 17.3 nM and 6.73 nM | [2] 22.8 nM and 12.4 nM | [3] 29.8 nM and 31 nM | [4] 41.4 nM and 31.6 nM | [5] 20.1 nM and 26.2 nM | [6] 14 nM and 10.7 nM | [7] 24.9 nM and 16.5 nM | [8] 35.4 nM and 21.1 nM | [9] 27.7 nM and 14.6 nM | [10] 0.0145 µM | DIO3 (gene 1735) 2.39 µM | [12] 16.4 nM and 15.4 nM | [15] 38.4 nM and 57.1 nM | [17] 0.00709 µM

CC1=NNC(=O)N(/N=C/c2cccnc2)C1
active: [3] 24.8 µM
not listed: [11] | [14] | [18] | DIO2 (gene 1734) | DIO3 (gene 1735)
inactive: all other assays above

CC(C)=CC1C(C(=O)OCN2C(=O)C3=C(CCCC3)C2=O)C1(C)C (stereo not drawn)
active: [7] 1.98 µM | DIO2 (gene 1734) 70 µM | [12] 10 µM
not listed: [11] | [13] | [14] | [18]
inactive: all other assays above

CON=C(C(=O)OC)c1ccccc1CON=C(C)c1cccc(C(F)(F)F)c1
inactive: [13] | [16]
active: [1] 655 nM and 1.28 µM | [2] 728 nM and 758 nM | [3] 674 nM and 995 nM | [4] 1.32 µM and 798 nM | [5] 969 nM and 1.72 µM | [6] 632 nM and 884 nM | [7] 871 nM and 742 nM | [8] 603 nM and 625 nM | [9] 642 nM and 886 nM | [10] 697 nM and 542 nM | [12] 326 nM and 299 nM | [15] 1.26 µM and 437 nM | [17] 671 nM and 812 nM
